# PubChem BioAssay (NCI)
# This is part of a sample that, as a whole, favours compounds with a hit. Of some 83,000 tested, about 20% had one in any assay.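 Interpretation: 100, growth as untreated; towards 0, rising growth inhibition; 0, no net growth; 0 to -100, cell death. Compounds scoring below 10 were considered active.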 Calls of active or inactive are those of the source.
# System: HL-60(TB) leukemia
# Assay: NCI-60 one-dose screen, 48 h (100 = growth as untreated, 0 = no growth, -100 = all killed)
# Details: 10 µM unless noted
row,Compound,growth
1,Cn1c2c(c3ccc(Cl)c(Cl)c31)C(C#N)C1(CCNCC1)NC2=O (stereo not given),4.92% (active)
2,CN(C)C1=NCCN1,97.9% (inactive)
3,CNC(=O)c1cncc(Cn2nc(C)c(NC(=O)c3ccc(COc4ccc(C(F)(F)F)cc4C)cc3)c2C)c1,63.6% (inactive)
4,Oc1ccc(Cc2ccccc2)c2cccnc12,-15.8% (active)
5,COC(=O)c1ccc2oc(NC(=O)c3ccc(Nc4ccc([N+](=O)[O-])cc4C)c([N+](=O)[O-])c3)nc2c1,99.7% (inactive)
6,CCCn1c(=O)c2c(nc(-c3cccc(OCCCCl)c3)n2C)n(CCC)c1=O,107% (inactive)
7,CC[n+]1c(/C=C/C=C2\N(C)c3ccccc3C2(C)C)sc2ccccc21,-30.3% (active)
8,C[n+]1cc2cc3c(cc2c2ccccc21)OCO3,87.5% (inactive)
9,CCOC(=O)CC1CSC(N/N=C/c2ccc(-n3cccn3)cc2)=N1 (stereo not given),94% (inactive)
10,COC1/C=C\OC2(C)Oc3c(C)c(O)c4c(O)c(c(CN(C)CCO)c(O)c4c3C2=O)NC(=O)/C(C)=C\C=C/C(C)C(O)C(C)C(O)C(C)C(OC(C)=O)C1C (stereo not given),114% (inactive)
11,C/C(=N\NC(=S)N1CCCCC1)c1ccccn1,-21.6% (active)
12,COc1cc2c3c(c1)nc(C)n3CCC2,99.7% (inactive)
13,CC(C)c1ccc(C(=O)OCCCl)cc1,85.5% (inactive)
14,O=C(O)/C=C\C(=O)Nc1ccc2c(c1)Cc1cc(F)ccc1-2,100% (inactive)
15,Cc1cc(Cl)ccc1Nc1nc(C(F)(F)F)ccc1C(=O)N/N=C/c1ccccc1Cl,12.5% (inactive)
16,CCCCCCCCCCCCCCCCCN,95.9% (inactive)
17,Oc1cc(O)c2c(=S)cc(-c3ccc(Cl)cc3)oc2c1,37.6% (inactive)
18,COc1ccc(Cl)cc1Nc1nc(C(F)(F)F)ccc1C(=O)N/N=C/c1c(Cl)cccc1Cl,48.4% (inactive)
19,COc1cc(-c2c(C#N)c(-c3cccs3)nc3c2c(-c2ccccc2)nn3-c2ccccc2)ccc1O,99.3% (inactive)
20,COc1cccc(/C=C/C(=O)/C=C(/C=C/c2cccc(OC)c2OC)OB(F)F)c1OC,26.1% (inactive)

row,Compound,growth
1,Cc1ccc(Nc2oc(-c3ccccc3)nc2[P+](c2ccccc2)(c2ccccc2)c2ccccc2)cc1,-32.5% (active)
2,C=C1CC[C@@H]2[C@](C)(COC(C)=O)[C@H](OC(C)=O)CC[C@@]2(C)[C@@H]1CC(Nc1ccc(S(=O)(=O)Nc2ccc(Cl)nn2)cc1)C1=CCOC1=O (stereo not given in full),-17.5% (active)
3,Cc1ccc(Nc2cc(=S)nc(N)[nH]2)cc1C,92.6% (inactive)
4,O=Nc1ccc(O)c(=O)cc1,4.36% (active)
5,O=S(=O)(NCCNc1nccc(-c2c(-c3ccc(O)cc3)nc3sccn23)n1)c1cccc2ccccc12,90.3% (inactive)
6,COc1ccc2[nH]c(-c3ccc(Cl)cc3)cc(=O)c2c1,75.7% (inactive)
7,CCc1cc2c(cc1N1CCC(N3CCOCC3)CC1)C(C)(C)c1[nH]c3cc(C#N)ccc3c1C2=O,-6.15% (active)
8,COc1ccc(C(=O)c2cc(OC)c(OC)c(OC)c2)cc1OC(=O)C(Cl)(Cl)Cl,-45.3% (active)
9,CCOC(=O)c1c(C)oc2ncnc(Nc3ccc(NC(=O)Nc4ccc(CC)cc4)cc3)c12,103% (inactive)
10,COc1ccc(-c2nc3sc4c(c3c(=O)[nH]2)CCCCCC4)cc1,29% (inactive)
11,COc1ccc2nc(NC(=O)Nc3c(F)cccc3F)sc2c1,79.1% (inactive)
12,COc1cc2c(=O)n(CC3CCCCC3)c3c4cc[nH]c4ncc3c2cc1OC,42.9% (inactive)
13,COc1ccc(Cn2cc(COc3ccc4c5ccnc(C)c5n(CCCc5ccccc5)c4c3)nn2)cc1,-55.7% (active)
14,Cc1ccc(-c2cc3c(cc2O)C2CCCCC2(N2CCOCC2)O3)cc1 (stereo not given),96.1% (inactive)
15,Cc1ncc(C(=O)Nc2ccc(CN3CCN(C)CC3)c(C(F)(F)F)c2)cc1C#Cc1cnc(N)c2ccncc12,-52.8% (active)
16,Cc1nn(CCO)c(C)c1N=[N+]([O-])c1c(C)nn(CCO)c1C,-45.8% (active)
17,COc1cc2c3c(c1O)-c1ccccc1[C@@H]1OC(=O)N(CC2)[C@H]31,112% (inactive)
18,CC(=O)O[C@]1(C)C[C@H](O)[C@]2(O)C=CO[C@H](O[C@@H]3O[C@H](CO)[C@@H](O)[C@H](O)[C@H]3O)[C@@H]21,92.5% (inactive)
19,CCOC(=O)c1cc(/C=C/c2cccc(Cl)c2)on1,74.9% (inactive)
20,COc1cccc(NC(=O)c2sc3nc4c(cc3c2N)C(O)CCC4)c1 (stereo not given),-16.8% (active)
